Activity calls are given as the source filed them. Unless noted, the rule behind the calls is not given here.
What was measured:
[1] = HepG2 liver cancer cell viability effects, profiling panel, resazurin fluorescence, 24 h, PK04 Diversity Set (AID 1172); conditions: higher = more signal
[2] = basal S. cerevisiae growth modulation, no modifier, primary screen, OD600, strain BY4716, 24 h, basal condition (AID 1173); conditions: OD600, 24 h, higher = more signal, called active from +8 up or from −8 down
[3] = MM1S myeloma cell viability, profiling panel, resazurin fluorescence, basal, 24 h, PK04 Diversity Set (AID 1174); conditions: higher = more signal, called active from +8 up or from −8 down;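 note: MM1S multiple myeloma cell line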
[4] = molecular target: Dihydroorotate dehydrogenase (quinone), mitochondrial (Plasmodium falciparum (isolate 3D7)) (UniProt Q08210); assay: PfDHODH enzyme inhibitors, primary screen, biochemical, C-terminal His tag, absorbance 600 nm (AID 1175); conditions: DCIP absorbance 600 nm, higher = more signal, called active from +8 up or from −8 down;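 note: recombinant parasite enzyme with a five histidine tag at its C terminus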
Chain of Dihydroorotate dehydrogenase (quinone), mitochondrial (Plasmodium falciparum (isolate 3D7)) (Q08210 whole entry, looked up): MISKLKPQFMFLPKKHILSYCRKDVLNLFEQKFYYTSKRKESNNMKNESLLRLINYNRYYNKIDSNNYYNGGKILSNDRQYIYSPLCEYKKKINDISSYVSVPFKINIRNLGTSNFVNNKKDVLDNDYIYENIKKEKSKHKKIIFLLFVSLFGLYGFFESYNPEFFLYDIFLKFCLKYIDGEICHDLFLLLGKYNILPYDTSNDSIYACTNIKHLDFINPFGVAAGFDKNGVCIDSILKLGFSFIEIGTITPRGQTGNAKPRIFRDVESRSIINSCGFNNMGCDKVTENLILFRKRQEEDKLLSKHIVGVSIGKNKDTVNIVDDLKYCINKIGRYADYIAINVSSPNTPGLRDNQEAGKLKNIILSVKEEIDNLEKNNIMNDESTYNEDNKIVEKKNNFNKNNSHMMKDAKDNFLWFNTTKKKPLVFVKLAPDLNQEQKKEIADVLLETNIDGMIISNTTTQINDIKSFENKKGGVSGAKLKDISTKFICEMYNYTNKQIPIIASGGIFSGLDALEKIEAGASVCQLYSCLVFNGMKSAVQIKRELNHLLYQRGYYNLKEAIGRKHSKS

[5] = P. aeruginosa biofilm formation inhibitors, primary screen, strain PAO1, LB-PBS medium, absorbance 600 nm (AID 1176); conditions: P. aeruginosa PAO1 growth/biofilm, A600, 12 h; higher = more signal
[6] = S. cerevisiae RM11-1a growth modifiers, primary screen, strain RM11-1a, OD600, basal, 24 h (AID 1177); conditions: OD600, 24 h, higher = more signal, called active from +8 up or from −8 down;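 note: cultures grown under basal conditions with no added stressor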
[7] = E. coli acrAB mutant growth effects, primary screen, E. coli filamentation inducers, strain DRC39, OD650, 24 h (AID 1178); conditions: higher = more signal, called active from +8 up or from −8 down;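 note: growth measured as culture turbidity by optical density at 650 nm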
[8] = E. coli acrAB mutant growth effects, primary screen, E. coli filamentation inducers, strain DRC39, OD650, 48 h (AID 1179);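 note: screen aims at cell division blockers that make cells filament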; conditions: E. coli DRC39 delta-acrAB growth, higher = more signal, called active from +8 up or from −8 down
[9] = RPMI8226 myeloma cell viability, profiling panel, resazurin fluorescence, basal, 24 h, PK04 Diversity Set (AID 1180); conditions: higher = more signal;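 note: RPMI8826 multiple myeloma cell line at 5000 cells per well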
[10] = molecular target: E3 ubiquitin-protein ligase XIAP (Homo sapiens) (UniProt P98170); assay: XIAP binders, primary screen, biophysical, small-molecule microarray, fluorescence 635 nm (AID 1181); conditions: small-molecule microarray binding, higher = more signal;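 note: score merges 667 nm emission and signal to noise over triplicate slides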
Chain of E3 ubiquitin-protein ligase XIAP (Homo sapiens) (P98170 whole entry, looked up): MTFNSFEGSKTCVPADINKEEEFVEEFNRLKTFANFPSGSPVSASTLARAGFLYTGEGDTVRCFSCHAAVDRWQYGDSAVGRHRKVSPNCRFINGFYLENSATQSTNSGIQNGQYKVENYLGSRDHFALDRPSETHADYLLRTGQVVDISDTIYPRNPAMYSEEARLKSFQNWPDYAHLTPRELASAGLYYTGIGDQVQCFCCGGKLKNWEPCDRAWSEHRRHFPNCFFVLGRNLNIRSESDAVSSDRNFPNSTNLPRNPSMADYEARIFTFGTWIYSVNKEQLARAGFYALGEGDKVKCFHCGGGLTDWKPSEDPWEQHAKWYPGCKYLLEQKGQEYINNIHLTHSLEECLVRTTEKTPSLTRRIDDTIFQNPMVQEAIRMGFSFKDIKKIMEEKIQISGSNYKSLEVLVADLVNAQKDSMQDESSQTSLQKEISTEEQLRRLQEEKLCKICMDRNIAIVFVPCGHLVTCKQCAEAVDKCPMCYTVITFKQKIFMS

[11] = tested on: XIP peptide (Xip251-270) binding; assay: small-molecule binders of XIP peptide, primary screen, biochemical, small-molecule microarray, fluorescence 635/667 nm, 0.1 µg/mL protein (AID 1182); conditions: fluorescent protein binding, 635 nm, higher = more signal, called active from +8 up or from −8 down
XIP peptide (Xip251-270) = assay: small-molecule binders of XIP peptide, primary screen, biochemical, small-molecule microarray, fluorescence 635/667 nm, 0.5 µg/mL protein (AID 1183); conditions: small-molecule microarray binding, fluorescence 635 nm; higher = more signal
[12] = Plasmodium falciparum growth inhibition, primary screen, strain 3D7, DAPI fluorescence, 100 nL (AID 1184);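 note: parasites grown inside human red blood cells in medium with human serum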; conditions: P. falciparum 3D7 growth, 3 d, higher = more signal
[13] = molecular target: Homeobox protein Hox-A13 (Mus musculus) (UniProt Q62424); assay: inhibitors of HoxA13-DNA binding, primary screen, biochemical, fluorescence polarization, labeled oligonucleotide (AID 1185); conditions: 15 min, higher = more signal, called active from +8 up or from −8 down
Chain of Homeobox protein Hox-A13 (Mus musculus) (Q62424 whole entry, looked up): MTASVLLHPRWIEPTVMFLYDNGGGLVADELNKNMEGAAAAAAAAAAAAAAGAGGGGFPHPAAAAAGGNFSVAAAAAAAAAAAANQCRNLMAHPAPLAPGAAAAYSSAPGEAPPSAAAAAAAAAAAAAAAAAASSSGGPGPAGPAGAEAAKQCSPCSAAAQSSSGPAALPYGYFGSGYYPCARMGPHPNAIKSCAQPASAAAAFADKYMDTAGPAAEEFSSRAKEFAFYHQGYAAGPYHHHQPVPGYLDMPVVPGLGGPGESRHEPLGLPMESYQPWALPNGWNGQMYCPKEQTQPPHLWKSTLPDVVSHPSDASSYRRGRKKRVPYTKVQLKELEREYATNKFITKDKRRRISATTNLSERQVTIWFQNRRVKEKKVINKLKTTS

[14] = inhibitors of hydroxyurea-induced Chk1 phosphorylation, primary screen, imaging, HeLa, phospho-Chk1 antibody, percent positive cells (AID 1186); conditions: hydroxyurea-induced phospho-Chk1 immunofluorescence imaging, higher = more signal
[15] = inhibitors of hydroxyurea-induced Chk1 phosphorylation, primary screen, imaging, HeLa, phospho-Chk1 nuclear intensity (AID 1187); conditions: hydroxyurea-induced phospho-Chk1 immunofluorescence imaging, higher = more signal

SMILES	z-score [1]	z-score [2]	z-score [3]	composite z-score [4]	z-score [5]	z-score [6]	z-score [7]	z-score [8]	z-score [9]	composite z-score [10]	composite z-score [11]	composite z-score (XIP peptide (Xip251-270))	z-score [12]	z-score [13]	z-score [14]	z-score [15]
NCCCCCNC(=O)[C@H]1C[C@H]2C(=O)NCC(=O)N2[C@H]1c1cccc(OCCO)c1	0.871	-0.0725 (inactive)	0.998 (inactive)	-0.355 (inactive)	-0.242 (inactive)	0.0993 (inactive)	1.07 (inactive)	1.23 (inactive)	0.616	-0.119	0.228 (inactive)	0.781	0.222	-1.68 (inactive)	0.0838 (inactive)	0.179 (inactive)
C=C[C@@H](COC(C)=O)N(Cc1ccccc1[N+](=O)[O-])S(=O)(=O)c1ccc(Br)cc1	-0.798	-2.24 (inactive)	-0.504 (inactive)	-2.79 (inactive)	-0.0963 (inactive)	-2.34 (inactive)	1.47 (inactive)	0.911 (inactive)	0.0192	0.183	2.18 (inactive)	0.387	-0.43	-2.89 (inactive)	-0.472 (inactive)	-0.567 (inactive)
O=C1C[C@]2(c3ccc([N+](=O)[O-])cc3)C(=O)N(CC(F)(F)F)c3cc(CO)ccc3[C@H]2N1CC12CC3CC(CC(C3)C1)C2	0.961	0.695 (inactive)	-1.2 (inactive)	-3.73 (inactive)	0.503 (inactive)	-0.319 (inactive)	0.973 (inactive)	0.672 (inactive)	-0.157	-0.222	0.2 (inactive)	0.822	0.0278	0.2 (inactive)	-0.151 (inactive)	-0.382 (inactive)
C[C@]1(C(=O)NCc2ccccc2)c2ccccc2C(=O)N(Cc2cc(F)cc(C(F)(F)F)c2)[C@H]1c1ccc(CO)cc1	-0.555	-0.276 (inactive)	-0.179 (inactive)	0.225 (inactive)	0.155 (inactive)	0.179 (inactive)	1.2 (inactive)	1.6 (inactive)	0.0748	0.0256	0.753 (inactive)	0.518	-0.327	-3.43 (inactive)	-0.603 (inactive)	-0.552 (inactive)
CC1=C2[C@@H](CCc3ccccc3)OB(O)C[C@@H]2n2c(=O)n(-c3ccccc3)c(=O)n2C1	-0.32	-2.07 (inactive)	-0.498 (inactive)	0.369 (inactive)	-0.177 (inactive)	-0.42 (inactive)	-0.618 (inactive)	-0.63 (inactive)	-0.582	0.0193	-0.105 (inactive)	0.777	1.65	-5.44 (inactive)	-0.0397 (inactive)	0.208 (inactive)
COCCOC(=O)N1C(=O)[C@@]2(c3cc(C#CCC(C(=O)OC)C(=O)OC)ccc31)[C@H](c1ccccc1OCCO)N1[C@H](c3ccccc3)[C@H](c3ccccc3)OC(=O)[C@H]1[C@@H]2C(=O)N1CCc2cc(OC)c(OC)cc2C1	1.68	0.983 (inactive)	1.58 (inactive)	-0.857 (inactive)	1.45 (inactive)	1.16 (inactive)	0.252 (inactive)	-0.441 (inactive)	1.78	0.314	0.201 (inactive)	0.64	-2.06	0.498 (inactive)	-0.122 (inactive)	0.261 (inactive)
CC(C)(C)N1CC=CC23O[C@@H]4C=CCOC(=O)[C@@H]4[C@H]2C(=O)N(CCCCCO)[C@@H]3C1=O (stereo partly drawn)	-0.308	0.285 (inactive)	-0.728 (inactive)	-0.0531 (inactive)	0.0962 (inactive)	-0.0325 (inactive)	-1.09 (inactive)	-1.2 (inactive)	-0.867	0.333	0.295 (inactive)	-1.13	-0.366	-4.43 (inactive)	0.241 (inactive)	-0.459 (inactive)
Cc1ccc(S[C@]2(C(=O)O)CC(=O)N(C3Cc4ccccc4C3)[C@@H]2c2ccc(CO)cc2I)cc1	0.186	-1.99 (inactive)	-1.95 (inactive)	0.0058 (inactive)	-0.109 (inactive)	-0.219 (inactive)	0.602 (inactive)	0.447 (inactive)	-1.78	-0.0726	-0.33 (inactive)	0.464	-0.111	-2.79 (inactive)	0.229 (inactive)	0.584 (inactive)
C=CCC(OC(C)=O)[C@@H]1[C@@H](N(Cc2cc3ccccc3o2)C(=O)c2ccc(C)cc2)c2cc(OCCCO)ccc2N1C(=O)c1ccc2ccccc2c1 (stereo partly drawn)	0.792	-0.195 (inactive)	0.951 (inactive)	-0.375 (inactive)	-0.583 (inactive)	0.0749 (inactive)	0.786 (inactive)	1.02 (inactive)	1.72	0.0015	-0.014 (inactive)	-0.152	-0.585	-1.33 (inactive)	-0.252 (inactive)	0.0758 (inactive)
COCCOC(=O)N1C(=O)[C@@]2(c3cc(C#CC4=CCCCC4)ccc31)[C@H](C(=O)N1CCc3cc(OC)c(OC)cc3C1)[C@H]1C(=O)O[C@H](c3ccccc3)[C@H](c3ccccc3)N1[C@@H]2c1ccccc1OCCO	-0.437	1.11 (inactive)	0.224 (inactive)	-0.0424 (inactive)	2.41 (inactive)	1.78 (inactive)	-0.649 (inactive)	0.418 (inactive)	-0.135	0.0039	0.0851 (inactive)	0.544	-2.23	2.24 (inactive)	-0.0513 (inactive)	0.226 (inactive)
COc1ccc(C(O)C2C=CC3C(=O)N(C)C(=O)C3N2Nc2ccccc2)cc1OCc1ccccc1 (stereo not drawn)	0.043	-12.9 (active)	-0.157 (inactive)	0.669 (inactive)	1.03 (inactive)	1.17 (inactive)	-1.02 (inactive)	-1.05 (inactive)	-0.543	0.209	0.492 (inactive)	0.879	0.039	-4.69 (inactive)	0.593 (inactive)	0.344 (inactive)
CCOC(=O)[C@H]1C[C@H]2O[C@@]23C[C@H]1C(=O)N1CCCC1[C@@H]3O[Si](C)(C)C(C)(C)C (stereo partly drawn)	-0.332	-4.67 (inactive)	-0.88 (inactive)	-0.17 (inactive)	0.367 (inactive)	-0.521 (inactive)	-0.205 (inactive)	-0.595 (inactive)	0.0096	-0.083	-0.0593 (inactive)	-0.829	-0.329	-5.3 (inactive)	-0.0084 (inactive)	-0.115 (inactive)
O=C1C2C=CC(C(O)c3ccc(-c4ccccc4)s3)N(n3cnnc3)C2C(=O)N1Cc1ccccc1 (stereo not drawn)	-0.295	1.07 (inactive)	-0.559 (inactive)	0.267 (inactive)	0.092 (inactive)	0.766 (inactive)	-0.27 (inactive)	-0.0301 (inactive)	-0.259	0.296	-0.457 (inactive)	0.951	-0.802	-2.98 (inactive)	-0.295 (inactive)	-0.514 (inactive)
Cc1ccc(S[C@]2(C(=O)NC3CC3)CC(=O)N(Cc3ccccc3)[C@@H]2c2ccc(CO)cc2)cc1	-0.177	-1.71 (inactive)	0.262 (inactive)	-0.867 (inactive)	0.196 (inactive)	-0.5 (inactive)	0.354 (inactive)	-0.255 (inactive)	0.35	0.0424	0.795 (inactive)	0.327	-0.308	-2.47 (inactive)	0.0616 (inactive)	0.0892 (inactive)
CN(C)C(=O)[C@@]1(CCC(=O)OC(C)(C)C)N=C(c2ccc(OCCCO)cc2)O[C@H]1c1ccccc1	-0.299	-0.757 (inactive)	-0.441 (inactive)	-0.507 (inactive)	0.401 (inactive)	-0.346 (inactive)	0.541 (inactive)	-0.353 (inactive)	0.276	-0.168	0.373 (inactive)	0.909	-1.8	-5.79 (inactive)	0.196 (inactive)	0.0613 (inactive)
COc1ccc(CCNC(=O)[C@@H]2c3ccccc3C(=O)N(Cc3ccc(OC(F)(F)F)cc3)[C@H]2c2ccc(CO)cc2)cc1	0.697	-0.484 (inactive)	-0.0601 (inactive)	0.274 (inactive)	1.52 (inactive)	-0.419 (inactive)	-0.344 (inactive)	-1.06 (inactive)	0.53	-0.228	0.987 (inactive)	0.486	-0.756	-4.53 (inactive)	-0.232 (inactive)	-0.312 (inactive)
COC(=O)c1ccc(C(O)C2C=CC3C(=O)N(c4ccccc4)C(=O)C3N2Nc2ccc(C#N)cc2)o1 (stereo not drawn)	-0.407	-0.959 (inactive)	-0.582 (inactive)	-0.847 (inactive)	1.38 (inactive)	0.0055 (inactive)	-1.52 (inactive)	-0.249 (inactive)	-0.357	-0.22	0.324 (inactive)	0.37	0.229	-3.24 (inactive)	-0.645 (inactive)	-0.852 (inactive)
COCCOC(=O)N1C(=O)[C@@]2(c3cc(C#CCCO)ccc31)[C@H](C(=O)NC[C@H](O)c1ccccc1)[C@H]1C(=O)O[C@H](c3ccccc3)[C@H](c3ccccc3)N1[C@@H]2c1ccc(O)cc1	0.816	0.562 (inactive)	0.858 (inactive)	1.34 (inactive)	0.29 (inactive)	1.36 (inactive)	1.01 (inactive)	0.887 (inactive)	1.04	-0.0126	-0.246 (inactive)	0.692	0.363	-3.53 (inactive)	-0.392 (inactive)	-0.542 (inactive)

From PubChem BioAssay
